Source: PubChem BioAssay
HPGD inh – HPGD (human) dehydrogenase inhibition | P15428 | purified HPGD, NADH fluorescence kinetic, PGE2 substrate | Potency, µM, inactives show top-dose activity change, negative = inhibition, actives largely listed as inhibitors | hit rate 4.3% among 150,000; active = well fitted inhibition curve with a large enough effect, not every such curve was filed as active; inconclusive = small, poorly fitted or top-dose-only effect, or another doubt; inactive = no such curve, though single readings can be large or run the other way; also: potency is read from the fitted curve at half-maximal effect
Target sequence (P15428 whole entry, looked up): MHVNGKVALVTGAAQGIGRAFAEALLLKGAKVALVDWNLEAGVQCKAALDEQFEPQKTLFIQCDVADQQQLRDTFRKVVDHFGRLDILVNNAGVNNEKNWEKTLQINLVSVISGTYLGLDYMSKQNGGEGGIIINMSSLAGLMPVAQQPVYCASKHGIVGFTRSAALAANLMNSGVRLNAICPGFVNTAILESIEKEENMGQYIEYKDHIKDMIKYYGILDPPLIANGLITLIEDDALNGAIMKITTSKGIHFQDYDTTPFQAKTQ
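20 nM HPGD preincubated 15 min at room temperature with compound in 50 mM Tris-HCl pH 8, 0.01% Tween 20. Started with 1 mM NAD+ and 30 uM prostaglandin E2; NADH fluorescence (360/450 nm) read 5 times over 30-s intervals, last minus first.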
12-hLO inh – blocks human 12-lipoxygenase activity. P18054. purified 12-hLO, xylenol orange hydroperoxide absorbance. Potency, µM (highest dose often 57.1 µM), for the others: top-dose activity change, negative = inhibition, hits mostly inhibitors. hit rate 0.12% among 150,000. AID 1452; also: potency is read from the fitted curve at half-maximal effect; nearly all actives have a fitted effect of over 55% in size
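150 nM 12hLO, 25 mM Hepes pH 7.0 + 0.01% Triton X-100; cpd preinc 15 min RT; 40 uM arachidonic acid, 30 min RT; Fe-XO 30 min; A573/A405 ratio as read-out.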
IMPase Li cell – cell-permeable IMPase inhibitors with lithium potentiation; CHO-M1 cells, IP1 TR-FRET (IP-One), carbachol + lithium; Potency, µM (titrated, usually from 59.4 µM), for inactives: at the top dose activity, negative = IMPase inhibition, usual class: inhibitors; hit rate 0.35% among 210,000;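 also: IP1 builds up when IMPase is blocked and the TR-FRET signal falls; potency is read from the fitted curve at half-maximal effect; plate controls were basal vehicle for no effect and high inhibitor control for full effect; nearly all actives have a fitted effect of over 50% in size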
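Test compounds were applied to CHO-M1 cells previously cultured for 16–30 h at 2000 per well. A small lithium amount accompanied them; after 30 min at 37C, IP1 was quantified by TR-FRET.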
PNC inhibitor – perinucleolar compartment assembly inhibition. activity change (PNC), negative = inhibition, % at 10 µM. hit rate 3.1% among 140,000. PC3M PTB-GFP, PNC prevalence imaging, 16 h; hits give low values;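 active = readout at or below -70, meaning at least 70% loss of cells showing the perinucleolar compartment, a nuclear body marking cancer cells; inconclusive = readout between -30 and a set limit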;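 also: plate controls were DMSO wells for no effect and camptothecin positive control wells for full effect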
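Compounds are pinned in duplicate onto adhered PC3M cells stably expressing GFP-tagged PTB and incubated 16 h at 37 C. Cells are then fixed, nuclei stained with Hoechst, and PNC-positive cells counted.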
IMPase cell inh – IMPase inhibition in cells; P97697; CHO-M1 cells, IP1 accumulation, HTRF TR-FRET ratio; inhibition (IP1 accumulation), % at 46.1 µM; 120,000 tested, under 10 active; active = well fitted curve in the direction sought with a large enough effect in the signal ratio, not every such curve was filed as active; inconclusive = small, poorly fitted or top-dose-only effect, or a change in a side signal; inactive = no such curve, though single readings can be large or run the other way; the % refers to the signal ratio;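 also: cells stimulated with carbachol in lithium chloride buffer; plate controls were DMSO basal wells for no effect and reference inhibitor wells for full effect; higher means more IMPase inhibition seen as more IP1 and lower FRET ratio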
Target sequence (P97697 whole entry, looked up): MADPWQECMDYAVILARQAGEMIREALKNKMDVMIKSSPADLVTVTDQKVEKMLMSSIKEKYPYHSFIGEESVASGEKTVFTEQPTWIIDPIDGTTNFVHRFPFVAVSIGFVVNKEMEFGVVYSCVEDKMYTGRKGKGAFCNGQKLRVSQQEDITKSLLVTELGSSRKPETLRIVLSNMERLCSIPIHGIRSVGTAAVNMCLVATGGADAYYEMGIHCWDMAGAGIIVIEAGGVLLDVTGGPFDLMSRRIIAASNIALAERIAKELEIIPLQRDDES
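Carbachol-driven Gq signalling in CHO-M1 cells (2000/well) generates IP1. Compounds that block IMPase raise IP1 and so reduce the FRET signal from Eu-anti-IP1 and d2-IP1 after a 10 min room-temperature lysis.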
15-hLO-2 inh – blocks human 15-lipoxygenase 2 activity | Potency, µM (titrated, usually from 57.1 µM), for inactives: at the top dose activity change, negative = inhibition, hits mostly inhibitors | AID 881 | purified 15hLO-2, xylenol orange hydroperoxide absorbance | O15296 | hit rate 0.56% among 110,000; also: potency is read from the fitted curve at half-maximal effect; nearly all actives have a fitted effect of over 60% in size
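Purified human 15hLO-2 (50 nM) preincubated 15 min with compound, then 45 uM arachidonic acid for 90 min at RT in 25 mM Hepes pH 7.5, 0.01% Triton X-100. Hydroperoxide detected by Fe-xylenol orange; 573/405 nm absorbance ratio.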
* hit, by the source's call; ? = inconclusive; . = no result shown; [ ] = remark or other dose. Sampled rows, rich in hits. Any-hit rate of the full collection: about 5.4%. Unless noted, calls follow the shape of the dose curve; as a rule, active = well fitted curve in the direction sought with a large enough effect; inconclusive = small, poorly fitted or top-dose-only effect, or another doubt; inactive = no such curve, though single readings can be large; an effect the other way counts as inactive or inconclusive. Unless noted, % is scaled to controls: 0 for no effect and ±100 for the full control effect.

SMILES	HPGD inh	12-hLO inh	IMPase Li cell	PNC inhibitor	IMPase cell inh	15-hLO-2 inh
Nn1c(SCc2cccc3ccccc23)nnc1-c1ccco1	14µM*	-2%	-25%[38.3 µM]	-1	?	-8%
O=C(NC(NNc1ccc([N+](=O)[O-])cc1)(C(F)(F)F)C(F)(F)F)c1ccccc1Cl	14µM*	?	35%[38.3 µM]	-2	10	?
CCCOc1ccccc1Cn1c(=O)oc2ccc(C)cc21	25µM*	-10%	28%[38.3 µM]	?	0	6%
Cc1ccc(C)c(Nc2nc(-c3ccccc3)c3cc(Br)ccc3n2)c1	.	.	.	.	-8	.
CCCCOc1ccc(/C=C/C(=O)OCC(=O)NC(=O)NCC(C)C)cc1OCC	?	6%	-7%	-112*	2	.
CCOc1ccc(OCCSc2nc3ccccc3[nH]2)cc1	25µM*	5%	30%	-92*	12	.
COCC(=O)N1CCC[C@@]2(CCN(c3ccccc3)C2)C1	-9%	1%	9%	.	.	-15%
COC(=O)Cn1c(=NC(=O)c2nc3ccccc3s2)sc2cc(S(C)(=O)=O)ccc21	?	0%	6.3µM*	6	.	.
CC1CCC(C(=O)NC(C(=O)OCC(=O)c2ccc(Br)cc2)C(C)C)CC1 (centres undefined)	.	.	.	.	1	.
CCOC(=O)C1=C(c2ccccc2)NC(=O)NC1c1ccc(N(C)C)cc1 (centres undefined)	-8%	-8%	-19%[38.3 µM]	-100*	3	-10%
O=C(Nc1ccc(-c2nnc3n2CCCCC3)cc1)c1ccco1	8.9µM*	1%	-5%	-17	.	.
O=C(O)CSc1c(-c2cccs2)[nH]c2ccccc12	-11%	-2%	2%	?	.	.
O=C(CN1CCC(n2nnc3cc(F)ccc32)CC1)NCc1ccco1	-20%	-9%	14%[38.3 µM]	-118*	-7	-3%
C[C@]12CCC(=O)C=C1CC[C@@H]1C2[C@@H](O)C[C@@]2(C)[C@H]1CC[C@]2(O)C(=O)CO (some centres undefined)	2%	.	.	.	.	.
NS(=O)(=O)c1ccc(NC(=S)N2CCN(c3cccc(Cl)c3)CC2)cc1	25µM*	-1%	8%	-27	.	.
Cc1cccc(CNc2ccnc(-c3ccccc3C(F)(F)F)n2)c1	.	.	20%	.	.	14%
Cc1cccc(Nc2nc3c(S(=O)(=O)c4ccccc4)nnn3c3ccccc23)c1	?	-5%	?	-90*	.	.
CCN(CC)C(C)CN1c2ccccc2Sc2ccccc21 (centres undefined)	?	13µM*	31%	.	.	13µM*
Cc1ccc(N(CC(=O)NCC2CCCO2)C(=O)Cn2nnc(-c3cccs3)n2)cc1 (centres undefined)	.	.	-2%	.	.	.
O=C(CSc1ncn(-c2ccccc2)n1)Nc1ccc2c(c1)OCO2	.	-6%	.	1	8	-13%
O=C(O)Cc1[nH]cnc1C(=O)O	-1%	1%[11.4 µM]	2%	.	.	8%[11.4 µM]
Cc1ccc(Oc2c(C=O)c3ccccc3n2C)cc1	-7%	-7%	-8%[38.3 µM]	94	12	-8%
Clc1ccc(N=c2ssnc2Cl)cc1	1.8µM*	?	7%	26	-7	.
CC1CCC(C(=O)NC(C(=O)N2CCc3ccccc3C2)C(C)C)CC1 (centres undefined)	-8%	-4%	42%[38.3 µM]	19	7	11%
O=C(CSc1nnc(CNC(=O)c2cccs2)o1)Nc1ccccc1	.	.	-5%	.	.	.
SMILES	HPGD inh	12-hLO inh	IMPase Li cell	PNC inhibitor	IMPase cell inh	15-hLO-2 inh
C[C@@H]1CCCN(CP(=O)(c2ccccc2)c2ccccc2)C1	-8%	3%[11.4 µM]	-5%	.	.	-1%[11.4 µM]
CC(C)(C)OC=O	-16%	3%	4%	.	.	-5%
COC(=O)c1ccccc1NC(=O)Cn1c(-c2nonc2N)nc2ccccc21	1%	-4%	22%[38.3 µM]	-98*	1	-5%
CCc1nnc(SCC(=O)NC2CCCC2)nc1CC	16µM*	1%	-6%[38.3 µM]	-24	3	0%
Fc1ccc(Nc2ncncc2-c2ccccc2C(F)(F)F)cc1	.	.	28%	.	.	-17%
CC(OC(=O)c1nn(C)c(=O)c2ccccc12)C(=O)NCc1ccc2c(c1)OCO2 (centres undefined)	20µM*	-11%	13%[38.3 µM]	-23	8	5%
Cc1noc(NS(=O)(=O)c2ccc(NC(=O)CSc3nc4c(cc3C#N)CCCCC4)cc2)c1C	28µM*	-8%	-6%[38.3 µM]	1	-1	-6%
Cc1cccc(N(C(=O)Nc2ccccc2)C2=NCC(C)S2)c1 (centres undefined)	18µM*	2%	-1%[38.3 µM]	9	6	22%
CC1CCC(C(=O)NC(C(=O)N2CCN(c3ccccn3)CC2)C(C)C)CC1 (centres undefined)	-24%	2%	-7%[38.3 µM]	-114*	-8	-6%
O=C(NNc1c(Cl)cc(Cl)cc1Cl)C1CCC1	32µM*	-1%	-1%	32	.	.
O=C(c1cccc(F)c1)N1CCc2ccccc21	-13%	-1%	22%[38.3 µM]	?	6	-3%
CCCCN(CC)C(=O)c1ccc(-c2ccccc2)cc1	2µM*	0%	4%	28	.	.
CC(C)COc1ccccc1C1CC(=O)Nc2cc3c(cc21)OCO3 (centres undefined)	.	.	.	.	10	.
COCCn1c(=O)c(-c2cc(F)cc(F)c2)nc2cnc(Nc3cccc(OC)c3)nc21	-8%	-6%	1%	.	.	-6%
CCOC(=O)COc1ccc(C(=O)c2ccccc2)c(O)c1	16µM*	-3%	-5%[38.3 µM]	-30	-1	-3%
Cc1c(NC2=NC(C)(C)Cc3ccccc32)c(=O)n(-c2ccccc2)n1C	-6%	6%	14%	-88*	-2	.
COc1ccc(-n2nc(C(=O)c3cccs3)cc(-c3nc4ccccc4[nH]3)c2=N)cc1	-3%	-3%	23%	11	-4	.
